The list shows a part of the results. Inconclusive results are not listed. Unmarked numbers belong to inactive results. Active and inactive are the calls of the source. The call rests on the fitted dose curve; in most records, active means well fitted curve in the direction sought with a large enough effect; inconclusive means small, poorly fitted or top-dose-only effect, or another doubt; inactive means no such curve, though single readings can be large; an effect the other way counts as inactive or inconclusive.
Potency means the concentration at half of the fitted maximal effect.

Sequence of DNA polymerase iota (Homo sapiens) (Q9UNA4 whole entry, looked up): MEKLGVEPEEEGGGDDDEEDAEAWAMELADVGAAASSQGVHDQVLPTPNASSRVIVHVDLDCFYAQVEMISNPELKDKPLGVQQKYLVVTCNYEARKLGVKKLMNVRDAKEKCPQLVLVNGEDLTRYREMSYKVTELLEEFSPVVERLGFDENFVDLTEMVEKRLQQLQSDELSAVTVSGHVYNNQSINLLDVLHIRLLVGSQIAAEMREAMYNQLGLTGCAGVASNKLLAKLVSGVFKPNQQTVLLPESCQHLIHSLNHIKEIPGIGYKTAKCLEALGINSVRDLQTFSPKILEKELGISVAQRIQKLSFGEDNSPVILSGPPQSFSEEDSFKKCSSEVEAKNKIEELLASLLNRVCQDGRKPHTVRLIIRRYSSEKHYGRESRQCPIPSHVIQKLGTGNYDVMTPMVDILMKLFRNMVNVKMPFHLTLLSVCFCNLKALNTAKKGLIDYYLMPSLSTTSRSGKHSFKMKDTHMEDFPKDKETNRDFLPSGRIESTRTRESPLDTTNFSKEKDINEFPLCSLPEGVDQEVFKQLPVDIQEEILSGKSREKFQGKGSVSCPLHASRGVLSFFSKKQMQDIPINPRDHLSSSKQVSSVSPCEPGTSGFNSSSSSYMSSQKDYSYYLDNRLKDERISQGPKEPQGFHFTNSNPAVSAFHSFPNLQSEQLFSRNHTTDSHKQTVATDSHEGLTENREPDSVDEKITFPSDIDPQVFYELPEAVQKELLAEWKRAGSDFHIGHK

One assay deals with DNA polymerase iota (Homo sapiens) (UniProt Q9UNA4). The assay can be described thus: qHTS for Inhibitors of Polymerase Iota: Confirmatory Assay for Cherry-picked Compounds (AID 720496). The note with it: Pol iota primer extension, TAMRA/BHQ fluorescence. The method, boiled down:
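Extension of a quenched TAMRA-reporter/BHQ-2-template DNA substrate (50 nM) by 10 nM Pol iota after 15 min compound preincubation. Strand-displacement fluorescence (525/598 nm) was read kinetically at 0 and 10 min. Buffer-only wells served as negative control.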
Turning to `CN1CCN(CCCNC(=O)c2ccc(/C=C3\Oc4ccccc4N(Cc4ccc(Cl)cc4)C3=O)cc2)CC1`, the Potency is 42.3 µM (active).
Same read-out and setting: in the case of `O=C(COC(=O)CCC(=O)c1cccs1)NCc1ccco1` it was 23.8 µM (active); in that of `COc1ccc2[nH]c3c(C)c4cc[n+](C)cc4c(C)c3c2c1`, 2.99 µM (active); in that of `CCOC(=O)C1=C(c2ccc(OC)cc2)C(=O)c2ccccc2C1=O`, 75.2 µM (active).
For `CCc1ccc2nc3sc(C(=O)Nc4nnc(CC)s4)c(N)c3cc2c1`, the Potency is 47.4 µM (active).
Same read-out and setting: in the case of `O=C(O)C(c1ccccc1)N1C(=O)/C(=C\c2ccc(-c3cccc(Cl)c3)o2)SC1=S` (stereo not drawn) it was 67 µM (active); in that of `CN(C)CCNC(=O)c1ccc(Cl)c2cc3ccccc3nc12`, 67 µM (active); in that of `Cc1ccc(-c2nn(-c3ccccc3)cc2/C=C2\SC(=S)N(CCCCCC(=O)O)C2=O)o1`, 29.9 µM (active).
The same measure, in the same setting: in the case of `CC(/C=N/NC(=O)c1cc(-c2ccc3ccccc3c2)n[nH]1)=C\c1ccco1` it was 75.2 µM (active); in that of `CCOc1cccc2c1N[C@@H](c1ccc(C(=O)O)cc1)[C@H]1CC=C[C@@H]21`, 33.6 µM (active).

The target in the next assay is Bifunctional 3'-5' exonuclease/ATP-dependent helicase WRN (Homo sapiens) (UniProt Q14191). Kind of assay: qHTS for Inhibitors of WRN Helicase: Confirmatory Assay for Cherry-picked Compounds. (AID 720497). Further: nearly all actives have a fitted effect of over 65% in size. The settings on record: WRN helicase DNA unwinding, fluorescence kinetic; series mostly up to 57.1 µM; activity, negative = inhibition: at the top concentration. The method, boiled down: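 Helicase activity is tracked as a kinetic fluorescence signal (excitation 525 nm, emission 598 nm) after 100 nM forked duplex DNA and 2 mM ATP are added to 20 nM WRN that has been preincubated 15 min with compound at room temperature.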
Sequence of Bifunctional 3'-5' exonuclease/ATP-dependent helicase WRN (Homo sapiens) (Q14191 whole entry, looked up): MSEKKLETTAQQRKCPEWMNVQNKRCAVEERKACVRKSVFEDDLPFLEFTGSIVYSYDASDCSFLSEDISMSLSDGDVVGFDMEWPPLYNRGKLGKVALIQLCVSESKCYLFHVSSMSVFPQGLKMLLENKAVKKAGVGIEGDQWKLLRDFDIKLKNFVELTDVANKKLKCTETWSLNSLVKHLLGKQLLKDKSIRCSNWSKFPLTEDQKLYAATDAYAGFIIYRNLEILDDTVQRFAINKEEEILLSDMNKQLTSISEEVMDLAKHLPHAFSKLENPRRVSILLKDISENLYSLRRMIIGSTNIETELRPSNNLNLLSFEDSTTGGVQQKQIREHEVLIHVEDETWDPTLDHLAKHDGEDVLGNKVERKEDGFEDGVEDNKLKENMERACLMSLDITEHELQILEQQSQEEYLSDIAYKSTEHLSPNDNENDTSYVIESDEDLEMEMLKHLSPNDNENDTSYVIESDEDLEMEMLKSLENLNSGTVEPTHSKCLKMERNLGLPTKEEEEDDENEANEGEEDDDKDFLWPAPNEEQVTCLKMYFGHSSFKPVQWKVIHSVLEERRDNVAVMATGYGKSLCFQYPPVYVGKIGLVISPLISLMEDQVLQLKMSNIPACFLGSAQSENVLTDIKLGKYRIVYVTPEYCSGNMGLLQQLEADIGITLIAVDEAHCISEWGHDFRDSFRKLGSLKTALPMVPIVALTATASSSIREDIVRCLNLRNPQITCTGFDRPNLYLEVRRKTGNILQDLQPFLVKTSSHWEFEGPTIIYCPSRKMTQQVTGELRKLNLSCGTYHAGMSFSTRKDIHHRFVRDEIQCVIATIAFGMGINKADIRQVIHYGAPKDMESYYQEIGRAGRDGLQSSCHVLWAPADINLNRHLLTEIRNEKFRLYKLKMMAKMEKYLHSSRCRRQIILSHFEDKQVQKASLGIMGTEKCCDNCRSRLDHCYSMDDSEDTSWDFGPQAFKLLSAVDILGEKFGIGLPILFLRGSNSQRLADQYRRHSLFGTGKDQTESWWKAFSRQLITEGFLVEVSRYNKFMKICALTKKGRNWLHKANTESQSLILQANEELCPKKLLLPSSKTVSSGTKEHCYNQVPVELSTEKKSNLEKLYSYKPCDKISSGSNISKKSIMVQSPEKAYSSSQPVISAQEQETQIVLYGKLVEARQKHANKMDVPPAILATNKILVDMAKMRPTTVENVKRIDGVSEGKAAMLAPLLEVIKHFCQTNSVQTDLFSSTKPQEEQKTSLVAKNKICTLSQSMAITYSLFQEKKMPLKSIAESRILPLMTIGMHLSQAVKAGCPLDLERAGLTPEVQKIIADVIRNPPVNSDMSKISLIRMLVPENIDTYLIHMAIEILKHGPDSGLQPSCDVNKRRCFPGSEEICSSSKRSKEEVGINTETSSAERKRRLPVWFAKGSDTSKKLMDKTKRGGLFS
For orientation: qHTS replaces the single test concentration by a dilution series.
On to `CN(C)c1nc(Nc2ccc(Cl)c(Cl)c2)nc(N(C)C)n1`, for which the “activity, negative = inhibition” value was -7.11%.
Turning to `COc1cccc2c1C(=O)c1c(O)c3c(c(O)c1C2=O)CC(O)(C(C)=NNC(=O)c1ccc(Cl)c(Cl)c1)CC3OC1CC(N)C(O)C(C)O1` (stereo not drawn), the Potency was 1.92 µM (active).
The same measure, in the same setting: the result for `N#C/C(=C\C1=C(N2CCOCC2)C(=C\c2ccccc2)/CC1)C(=O)Nc1ccccc1F` reads 38.3 µM (active); that for `CCc1ccc2nc3sc(C(=O)Nc4nnc(CC)s4)c(N)c3cc2c1`, 13.6 µM (active).
Regarding `CCN(CC)CCOc1ccc2c(c1)C(=NNC(=O)c1ccccn1)c1cc(OCCN(CC)CC)ccc1-2`, the Potency was 13.6 µM (active).
With `CN1CCN(S(=O)(=O)c2cccc(C(=O)Nc3sccc3C#N)c2)CC1`, the Potency is 24.1 µM (active).

The target in the next assay is Flap endonuclease 1 (Homo sapiens) (UniProt P39748). Kind of assay: qHTS Assay for the Inhibitors of FEN1: Confirmatory Assay for Cherry-picked Compounds (AID 720498). Further: nearly all actives have a fitted effect of over 60% in size. The settings on record: FEN1 flap cleavage, TAMRA/BHQ2 fluorogenic DNA substrate. In a few lines: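 Human FEN1 (10 nM reagent) was preincubated with compounds for 15 min at room temperature, then 50 nM final double-flap DNA substrate (5'-TAMRA flap, BHQ-2 quencher strand) was added. Fluorescence (ex 525/em 598 nm) was read at 0 and 15 min.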
Sequence of Flap endonuclease 1 (Homo sapiens) (P39748 whole entry, looked up): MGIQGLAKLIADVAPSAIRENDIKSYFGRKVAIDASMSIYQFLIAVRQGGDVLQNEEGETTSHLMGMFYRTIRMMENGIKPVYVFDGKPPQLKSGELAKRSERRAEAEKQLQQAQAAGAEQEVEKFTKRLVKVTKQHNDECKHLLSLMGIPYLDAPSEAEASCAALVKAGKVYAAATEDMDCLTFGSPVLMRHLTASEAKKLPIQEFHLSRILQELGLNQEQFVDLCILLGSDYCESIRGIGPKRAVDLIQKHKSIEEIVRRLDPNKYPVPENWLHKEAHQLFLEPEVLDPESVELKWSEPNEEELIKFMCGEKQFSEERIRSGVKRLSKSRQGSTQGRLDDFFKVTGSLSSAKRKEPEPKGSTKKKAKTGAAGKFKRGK
Consider `CN1CCN(CCCNC(=O)c2ccc(/C=C3\Oc4ccccc4N(Cc4ccc(Cl)cc4)C3=O)cc2)CC1`, for which the Potency is 23.9 µM (active).
Take `O=[N+]([O-])c1ccc(C=Nc2ccc(Cl)cc2Cl)s1`: the Potency was 6.75 µM (active).
The same measure, in the same setting: in the case of `CC(=O)Nc1ccc(Nc2c3ccccc3nc3ccccc23)cc1` it was 30.1 µM (active); in that of `CC(=O)OC1CCC2(C)C(=CCC3C4CC(=O)N(O)C(=O)C4(C)CCC32)C1` (stereo not drawn), 23.9 µM (active).
For `COc1cc(NC(=O)COC(=O)c2ccc([N+](=O)[O-])s2)cc(OC)c1OC`, the Potency is 6.01 µM (active).
The same measure, in the same setting: the result for `CCN1CCN(CCCNC(=O)c2ccc3c(c2)sc2nc(-c4ccc(OC)cc4)cn23)CC1` reads 33.8 µM (active); that for `CCN(CC)c1ccc2cc(C(N)=O)/c(=N\NC(=O)c3ccncc3)oc2c1`, 33.8 µM (active); that for `COc1ccc2[nH]c3c(C)c4cc[n+](C)cc4c(C)c3c2c1`, 1.35 µM (active).
As for `c1ccc2cc3c(NCCN4CCOCC4)ccnc3cc2c1`, the Potency is 37.9 µM (active).
Same read-out and setting: the result for `CCN1CCN(CCNC(=O)c2ccc3c(c2)NC(=O)/C(=C\c2ccc(OC)c(OC)c2)S3)CC1` reads 33.8 µM (active); that for `O=C(COC(=O)c1ccc([N+](=O)[O-])o1)NC12CC3CC(CC(C3)C1)C2`, 8.49 µM (active).
On the same count and under the same terms, in the case of `CCc1ccc2nc3sc(C(=O)Nc4nnc(CC)s4)c(N)c3cc2c1` it was 60.1 µM (active); in that of `O=C(O)C(c1ccccc1)N1C(=O)/C(=C\c2ccc(-c3cccc(Cl)c3)o2)SC1=S` (stereo not drawn), 75.7 µM (active); in that of `COc1nc(N=C(N)N)nc2c(C)cccc12`, 33.8 µM (active).
On the same count and under the same terms, the result for `CN(C)CCNC(=O)c1ccc(Cl)c2cc3ccccc3nc12` reads 13.5 µM (active); that for `O=C(CCNC(=O)c1ccccc1)NN=Cc1ccc(Br)o1`, 84.9 µM (active).
For `CCOc1cccc2c1N[C@@H](c1ccc(C(=O)O)cc1)[C@H]1CC=C[C@@H]21`, the Potency was 47.8 µM (active).

These data come from PubChem BioAssay (NCATS).
